A short description of assay [1]: ACEA_ER_80hr: ACEA Biosciences xCELLigence Real-Time Cell Analysis on Estrogen Receptor Agonism for Proliferation (AID 2282667; active means hit-call score of the fitted dose curve at least 0.9, where 1 is the maximum). The following applies: T47D proliferation, impedance (xCELLigence), 80 h. An outline of the steps:
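Real-time electrical impedance tracked growth of the human breast line T47D, with the 80 h post-dosing value used. Dosing spanned eight 1:4 steps down from a 100 uM final top concentration, run in duplicate.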

Assay [2] can be described thus: APR_HepG2_CellCycleArrest_24hr: Apredica 24-hour HepG2 Assay for Cell Cycle Arrest (AID 2282905).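 Further: cell cycle arrest scored as ratio of 2N to 4N nuclear DNA content.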 The following applies: imaging, actives raise or lower the signal. The procedure, abridged: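 After 24 h exposure at 0.39–200 uM in 0.5% DMSO, fixed cells received Hoechst 33342 staining. Imaging quantified per-nucleus DNA content; gain or loss fitted against DMSO controls.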

Assay [3] is described as follows: APR_HepG2_NuclearSize_24hr: Apredica 24-hour HepG2 Assay for Nuclear Size (AID 2282907). To be noted: high-content imaging, actives raise or lower the signal. An outline of the steps: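 Nuclear size from Hoechst 33342-stained, formaldehyde-fixed HepG2 nuclei imaged by high-content microscopy, after 24 h dosing at ten concentrations from 0.39 to 200 uM in 0.5% DMSO; gain or loss relative to DMSO baseline.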

A short description of assay [4]: APR_HepG2_CellLoss_24hr: Apredica 24-hour HepG2 Assay for Cell Loss (AID 2282908).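 On AC50: fit in both directions so a hit may be cell loss or gain.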 The following applies: high-content imaging. The procedure, abridged:
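Nuclei stained with Hoechst 33342 after formaldehyde fixation (3.7%) were imaged at 20x to count cells. Exposure lasted 24 hr, at ten concentrations from 0.39 to 200 uM in duplicate, with 0.5% v/v DMSO. Fit bidirectional, relative to DMSO.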

The nature of assay [5]: APR_HepG2_MitoticArrest_24hr: Apredica 24-hour HepG2 Assay for Mitotic Arrest (AID 2282910). To be noted: high-content imaging, actives raise or lower the signal. An outline of the steps: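 HepG2, 24 hr dosing, 0.39–200 uM, 0.5% DMSO final. Formaldehyde-fixed, Triton-permeabilised, anti-phospho-histone H3 plus Hoechst. ArrayScan imaging at 20x; bidirectional fit vs DMSO baseline.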

Assay [6] is described as follows: APR_HepG2_MitoMembPot_24hr: Apredica 24-hour HepG2 Assay for Mitochondrial Membrane Potential (AID 2282911). To be noted: imaging, actives raise or lower the signal. The procedure, abridged:
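Cells are dosed for 24 hr across 0.39 to 200 uM with solvent held at 0.5% DMSO. They are then stained with 250 nM MitoTracker Red CMXRos for 30 min, fixed in 3.7% formaldehyde and imaged.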

Assay [7] can be described thus: APR_HepG2_MitoMass_24hr: Apredica 24-hour HepG2 Assay for Mitochondrial Mass (AID 2282912). To be noted: high-content imaging, actives raise or lower the signal. An outline of the steps:
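Endpoint is MitoTracker Red CMXRos (250 nM, 30 min, pre-fixation) intensity from 20x high-content imaging, nuclei located by Hoechst. Human HepG2 cells received ten concentrations from 0.39 to 200 uM in 0.5% DMSO for 24 hr, duplicate wells. Bidirectional fit relative to DMSO.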

A short description of assay [8]: APR_HepG2_CellCycleArrest_72hr: Apredica 72-hour HepG2 Assay for Cell Cycle Arrest (AID 2282914). To be noted: high-content imaging, actives raise or lower the signal. The procedure, abridged:
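Read-out is Hoechst-stained nuclear DNA content measured by automated fluorescence imaging (20x, six images per well), fitted in both directions relative to DMSO. Human HepG2 liver cells received 0.39–200 uM compound for 72 hr at 0.5% v/v DMSO.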

Assay [9] is described as follows: APR_HepG2_CellLoss_72hr: Apredica 72-hour HepG2 Assay for Cell Loss (AID 2282915). The following applies: high-content imaging. An outline of the steps:
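HepG2 cells exposed 72 h to compound at 0.39–200 uM (10 concentrations, duplicate) in 0.5% DMSO. Fixed with 3.7% formaldehyde and Hoechst 33342-stained. Imaged at 20x; nuclear count gives cell number, fitted bidirectionally versus DMSO.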

Assay [10] can be described thus: APR_HepG2_P-H2AX_72hr: Apredica 72-hour HepG2 Assay for H2AX Phosphorylation (AID 2282916).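 Further: phospho-histone H2A.x immunostain intensity per cell marking DNA damage.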 To be noted: imaging, actives raise or lower the signal. The procedure, abridged:
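Phospho-histone H2A.x immunofluorescence, multiplexed with Hoechst and c-Jun, quantified by high-content imaging. Compounds applied to HepG2 for 72 h across ten concentrations (0.39–200 uM, 0.5% DMSO), in duplicate; DMSO baseline.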

A short description of assay [11]: APR_HepG2_MitoMembPot_72hr: Apredica 72-hour HepG2 Assay for Mitochondrial Membrane Potential (AID 2282917). The following applies: imaging, actives raise or lower the signal. An outline of the steps: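 HepG2 cells dosed 72 hr with compound at 0.39–200 uM in duplicate, 0.5% v/v DMSO final. Mitochondria stained with 250 nM MitoTracker Red CMXRos for 30 min before formaldehyde fixation, imaged by high-content fluorescence; bidirectional fit versus DMSO.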

Assay [12] in a line: APR_HepG2_MitoticArrest_72hr: Apredica 72-hour HepG2 Assay for Mitotic Arrest (AID 2282918). To be noted: high-content imaging, actives raise or lower the signal. The procedure, abridged:
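Read-out is phospho-histone H3 immunofluorescence with Hoechst nuclear segmentation, imaged at 20x. Human HepG2 liver cells received ten concentrations (0.39–200 uM, final DMSO 0.5% v/v) for 72 hr before fixation. Gain or loss of signal was fitted relative to DMSO.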

Assay [13] can be described thus: APR_HepG2_MicrotubuleCSK_72hr: Apredica 72-hour HepG2 Assay for Microtubule CSK Stabilty (AID 2282919). To be noted: HepG2 microtubule cytoskeleton, high-content imaging, actives raise or lower the signal. An outline of the steps:
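HepG2, 72 hr cmpd exposure, 0.39–200 uM (10 pts, duplicate), 0.5% DMSO. 3.7% formaldehyde fix, 0.5% Triton perm, anti-alpha-tubulin/Cy5 plus Hoechst. HCS fluorescence intensity; bidirectional fit vs DMSO baseline; taxol as positive control.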

The nature of assay [14]: APR_HepG2_P-H2AX_24hr: Apredica 24-hour HepG2 Assay for H2AX Phosphorylation (AID 2282920). To be noted: high-content imaging, actives raise or lower the signal. An outline of the steps:
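HepG2, 24 hr, cpd 0.39–200 uM (10 conc, duplicate), DMSO 0.5% v/v final. Fix 3.7% formaldehyde, Triton X-100 permeabilize, anti-phospho-H2A.x 1:200 + Hoechst 2 ug/mL. Imaged, bidirectional fit vs DMSO.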

Assay [15] is described as follows: APR_HepG2_StressKinase_72hr: Apredica 72-hour HepG2 Assay for Stress Kinase (AID 2282921). To be noted: HepG2 stress kinase (phospho-c-Jun) imaging, actives raise or lower the signal. An outline of the steps: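 Stress kinase signal is phospho-c-Jun immunofluorescence (1:500 primary, Cy3 secondary) in fixed, permeabilized human HepG2 cells imaged at 20x. Exposure lasted 72 hr over ten concentrations from 0.39 to 200 uM, 0.5% DMSO, in duplicate. Bidirectional fit versus DMSO.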

A short description of assay [16]: APR_HepG2_StressKinase_24hr: Apredica 24-hour HepG2 Assay for Stress Kinase (AID 2282922). To be noted: HepG2 stress kinase (phospho-c-Jun) imaging, actives raise or lower the signal. The procedure, abridged: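 Read-out: phospho-c-Jun immunofluorescence (Cy3 secondary) quantified by high-content imaging at 20x, nuclei defined by Hoechst 33342. Human HepG2 liver cells dosed 24 hr, 0.39–200 uM, DMSO 0.5% v/v; gain or loss of signal fitted relative to DMSO.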

Assay [17] can be described thus: APR_HepG2_MitoMass_72hr: Apredica 72-hour HepG2 Assay for Mitochondrial Mass (AID 2282924).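 Further: MitoTracker Red CMXRos stain intensity per cell imaged as mitochondrial mass.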 To be noted: high-content imaging, actives raise or lower the signal. An outline of the steps: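 Read-out: MitoTracker Red fluorescence intensity from automated imaging (20x, six fields per well) in human HepG2 liver cells. Dosing ran 72 hr, 0.39–200 uM, 0.5% DMSO; bidirectional curve fitting versus DMSO baseline.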

Assay [18] is described as follows: APR_HepG2_NuclearSize_72hr: Apredica 72-hour HepG2 Assay for Nuclear Size (AID 2282925). To be noted: high-content imaging, actives raise or lower the signal. An outline of the steps: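 Read-out: nuclear diameter from Hoechst 33342 images (ArrayScan, 20x, six fields/well), via cell-cycle image analysis. HepG2 were dosed 0.39–200 uM for 72 hr in 0.5% DMSO. Bidirectional fit relative to DMSO.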

Assay [19] is described as follows: APR_HepG2_p53Act_24hr: Apredica 24-hour HepG2 Assay for p53 Activation (AID 2282913).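 Further: p53 protein immunofluorescence averaged per cell in HepG2 with Hoechst nuclei.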 To be noted: high-content imaging, actives raise or lower the signal. An outline of the steps:
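Human HepG2 liver cells; 24 hr cpd treatment, 0.39–200 uM, 0.5% DMSO final. Fixed in 3.7% formaldehyde, permeabilized with 0.5% Triton X-100, stained with anti-p53/Cy5 plus Hoechst 33342. Six images per well at 20x; gain or loss vs DMSO.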

Assay [20] can be described thus: APR_HepG2_MicrotubuleCSK_24hr: Apredica 24-hour HepG2 Assay for Microtubule CSK Stabilty (AID 2282909). To be noted: HepG2 microtubule cytoskeleton imaging, actives raise or lower the signal. The procedure, abridged:
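Fixed HepG2 cells were stained for alpha-tubulin and imaged after 24 hr exposure to ten concentrations spanning 0.39–200 uM in 0.5% DMSO. Signal change was fitted in both directions relative to DMSO; taxol was the positive control.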

For seven molecules, outcome and AC50 results are on record in PubChem BioAssay (EPA / NIEHS).

As usually defined, the AC50 is the concentration giving half of the maximal activity seen.

Records with an inconclusive call do not appear. The source made the active and inactive calls. How the source made its calls, unless noted: active means hit-call score of the fitted dose curve at least 0.9, where 1 is the maximum; inactive means score below 0.9.

As to `Cc1ccc(S(=O)(=O)NC(=O)NN2CCCCCC2)cc1`, the outcome in assay [1], in assay [2], in [3], in assay [4], in [5] and in [6] was inactive. In addition, the call in assay [7], in assay [8], in assay [9], in [10], in assay [11] and in assay [12] was inactive. The call in assay [13], in assay [14], in [15], in assay [16], in [17] and in [18] was inactive.

For `c1ccc2cc3ccccc3cc2c1`, the call in assay [1], in [3], in [5], in [6], in assay [7] and in [19] was inactive. Further, the molecule was called inactive in assay [15], in assay [16] and in [18]. In addition, the AC50 is 106 µM (active) in assay [2]; 100 µM (active) in assay [4]; 110 µM (active) in assay [8]; 139 µM (active) in assay [9]; 112 µM (active) in [10]; 107 µM (active) in assay [14].

On to `OC(Cn1cncn1)(Cn1cncn1)c1ccc(F)cc1F`, for which the result in assay [1], in assay [2], in assay [3], in assay [4], in assay [5] and in assay [6] was inactive. Moreover, the call in [7], in assay [19], in assay [8], in assay [9], in assay [10] and in [11] was inactive. Further, the molecule was classed as inactive in [13], in assay [14], in [15], in assay [16], in assay [17] and in assay [18].

For `CC1(C)C(=O)N(Cl)C(=O)N1Cl`, the molecule was called inactive in assay [1], in assay [3], in [4], in [20], in assay [5] and in assay [6]. Moreover, the result in assay [7], in [19], in assay [8], in assay [9], in assay [10] and in assay [14] was inactive. Also, the outcome in [15], in [16] and in [18] was inactive.

As to `OCC(CO)(CO)CO`, the call in assay [1], in [3], in assay [4], in [20], in assay [5] and in assay [6] was inactive. Besides, the molecule was classed as inactive in [7], in assay [8], in assay [9], in assay [10], in assay [11] and in [13]. In addition, the call in assay [14], in [15], in assay [16], in [17] and in assay [18] was inactive.

`c1ccc2ncccc2c1`: the molecule was classed as inactive in [1], in [2], in [3], in assay [4], in assay [5] and in [6]. Further, the outcome in [7], in assay [19], in assay [8], in assay [9], in assay [10] and in [11] was inactive. For the same molecule, the call in assay [13], in assay [14], in assay [15], in assay [16], in assay [17] and in [18] was inactive.

Take `CCCC(CCC)C(=O)O`: the molecule was classed as inactive in assay [1], in assay [3], in assay [4], in [20], in assay [5] and in [6]. In addition, the molecule was classed as inactive in assay [7], in assay [8], in assay [9], in assay [10], in assay [11] and in [13]. The molecule was classed as inactive in assay [14], in assay [15], in assay [16], in assay [17] and in assay [18].
